Screening data from PubChem BioAssay.
HCMV antiviral = blocks human cytomegalovirus replication | AID 1259415 | HFF cells, HCMV-luciferase reporter, 72 h; hits give low values | 410,000 tested, 4.5% active | activity change, negative = inhibition, % at 57.5 µM; in the data active means activity change below about -60%; inconclusive means no clear call, values can overlap the other calls; inactive means above about -39%
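Steps: HFFs plated, 16 h 37C; compounds added; HCMV-luciferase added to MOI 1 PFU/cell; 72 h 37C; OneGlo reagent, 5 min room temperature; luminescence read, normalized to controls.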
Vaccinia mCherry = vaccinia inhibition (mCherry reporter); Vaccinia virus mCherry reporter infection, fluorescence; 310,000 tested, 0.63% active; Potency, µM (highest dose often 36.5 µM), inactives show at the top dose activity change, negative = inhibition, hits mostly inhibitors; calls by dose curve; tested in A549 cells; further: potency means the concentration at half of the fitted maximal effect; nearly all actives have a fitted effect of over 35% in size
HCV inh = blocks hepatitis C virus. 340,000 tested, 3.4% active. Potency, µM (top dose mostly 41.8 µM), without a hit: top-dose activity change, negative = inhibition, actives largely listed as inhibitors. Huh7.5.1 HCVcc-Cre infection, luciferase reporter, 44 h; further: potency means the concentration at half of the fitted maximal effect
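Cells (1,000/well) were plated 4 h before compound, then infected with HCVcc-Cre virus (~0.5 moi). After 44 h further culture, infection was read as luciferase luminescence following a 15 min substrate incubation at room temperature.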
VACV Venus inh = vaccinia inhibition (Venus reporter); Vaccinia virus Venus reporter expression, fluorescence; Potency, µM (top dose mostly 36.5 µM), without a hit: top-dose activity change, negative = inhibition, hits mostly inhibitors; 330,000 tested, 0.46% active; AID 720580; calls by dose curve; tested in A549 cells; further: potency means the concentration at half of the fitted maximal effect; nearly all actives have a fitted effect of over 30% in size
FMDV antiviral = blocks foot and mouth disease virus; FMDV antiviral cell-based qHTS; Potency, µM (titrated, usually from 57.9 µM), inactives show at the highest dose activity change, negative = inhibition, actives largely listed as inhibitors; 410,000 tested, 1.2% active; calls by dose curve; tested in HEK293T cells; further: read-out not given here; potency means the concentration at half of the fitted maximal effect; nearly all actives have a fitted effect of over 45% in size
Sm TGR block = S. mansoni TGR enzyme inhibition. Q962Y6. AID 485364. Potency, µM (doses to about 114 µM), inactives show at the highest dose activity change, negative = inhibition, hits mostly inhibitors. purified TGR, DTNB reduction, TNB absorbance 405 nm. 360,000 tested, 3% active; further: potency means the concentration at half of the fitted maximal effect; nearly all actives have a fitted effect of over 60% in size
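Kinetic colorimetric format: TGR-catalysed, NADPH-driven DTNB reduction monitored via TNB absorbance. Enzyme dispensed at 20 nM; compound exposure 15 min at room temperature before reaction start.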
* = called active by the depositor; i = inactive; ? = inconclusive; . = no result shown; [ ] = another dose, or the depositor's remark. A selection: hits, their analogues and other compounds. The true share with any hit is near 9.3%. Unless noted, the call rests on the fitted dose curve; in most records, active means well fitted curve in the direction sought with a large enough effect; inconclusive means small, poorly fitted or top-dose-only effect, or another doubt; inactive means no such curve, though single readings can be large; an effect the other way counts as inactive or inconclusive. On the % scale 0 is the no-effect control and ±100 the full control effect.

SMILES | HCMV antiviral | Vaccinia mCherry | HCV inh | VACV Venus inh | FMDV antiviral | Sm TGR block
CC(=O)Nc1ccc(-n2c(=O)c3ccccc3c3ccccc3c2=O)cc1 | 94.7 | -7.8% | 1.5% | -15.4% | 28.2µM* | 6.5%
CCCC(=O)NC(c1ccc(Cl)cc1)c1ccc2cccnc2c1O (centres undefined) | -99.7* | ? | 1.78µM* | ? | -9.5% | -5.4%
O=C(Nc1cccnc1)Nc1cc(Cl)cc(Cl)c1 | -60.9* | -26.6% | ? | ? | ? | -0.1%
O=C(CSc1nc(CCC2CCCC2)nc2ccccc12)NCc1ccc2c(c1)OCO2 | ? | -4.6% | ? | -22.5% | -3.5% | 3.4%
CCCC[n+]1c2ccccc2cc2ccccc21 | ? | -9.7% | 6.31µM* | ? | 28.2µM* | ?
O=C(CNS(=O)(=O)c1cccc2nsnc12)NC1CCCCC1 | -7.4 | -10.7% | ? | -11.9% | -10.8% | 3.3%
CCN(CC)CCC/C(=N\O)C(O)(c1ccccc1)c1ccccc1 | -36.5 | . | 6.0% | . | -5.1% | 5.1%
CCC(NC(=S)NC1CCCCC1)c1ccccc1 (centres undefined) | -89.2* | . | . | . | . | 6.7%
COc1ccc(C(=O)O/N=C(\N)c2ccccn2)c(OC)c1 | -74.9* | -2.6% | ? | -17.0% | -57.5% | 3.8%
O=C(Nc1ccc2c(c1)OCCO2)c1[nH]c(C(F)(F)F)nc1-c1ccccc1 | -74.4* | i | . | -10.7% | -18.8% | .
Cc1cccc(NC(=O)C2CCCCN2S(=O)(=O)c2ccccc2)c1C (centres undefined) | 4.9 | . | -1.0% | . | -17.9% | .
COc1cc2c(cc1OC)C(c1ccccc1OC(C)C)CC(=O)N2 (centres undefined) | 83.6 | i | -17.0% | -5.8% | -2.8% | -6.1%
Cn1c(NCCCO)nc2c1c(=O)n(Cc1ccccc1F)c(=O)n2C | 5.2 | . | 21.3% | . | -8.9% | 6.1%
O=Nc1c(O)n(Cc2c(Cl)cccc2Cl)c2ccccc12 | -79.4* | ? | -0.1% | -26.1% | ? | 8.3%
COc1ccc(-c2cc3nc(NCCN4CCCC4)n(C)c(=O)c3s2)cc1OC | -14.6 | -1.7% | . | ? | -2.7% | .
O=C(NCc1ccccc1)c1ccc(CN2CCC(Cc3ccccc3)CC2)cc1 | -24.0 | . | 10µM* | . | 0.0% | 35.9%
CCN1CCN(c2cc(C)c3cc(NC(=S)N4CCN(c5ccccc5)CC4)ccc3n2)CC1 | -60.6* | -15.3% | ? | -2.3% | 8.9% | -5.7%
Cc1cccc(OCC(=O)Nc2ccncc2)c1 | -26.7 | -3.9% | -14.1% | 0.0% | -11.5% | .
CCCCNC(=O)c1cc2c(=O)n3cccc(C)c3nc2n(Cc2ccccc2)c1=N | -27.8 | -15.5% | ? | -14.1% | . | -9.0%
O=C1C=C(c2ccc(F)nc2)C[C@@H](c2ccc3c(c2)OCO3)C1 | -2.7 | ? | -8.9% | ? | -18.4% | 2.1%
CC(=O)Oc1ccccc1N(C(C)=O)S(=O)(=O)c1ccc2ccccc2c1 | -35.2 | i | 1.3% | -1.5% | 12.9% | -3.3%[57.1 µM]
CC(=O)N1N=C(c2ccc(NS(=O)(=O)c3ccccc3)cc2)CC1c1ccco1 (centres undefined) | -19.1 | . | ? | . | -3.2% | -8.9%
CCOc1ccc(CNC(=O)c2ccc(CS(=O)Cc3ccc(Cl)cc3)o2)cc1 (centres undefined) | 15.5 | -4.7% | . | -8.9% | -13.6% | -12.9%
CCCn1nc(NC(=O)c2ccco2)c2cc3cc(C)ccc3nc21 | 28.0 | . | 12.6µM* | . | 4.2% | 11.2µM*
CCN(CC)CCN(C)C(=O)CCc1nnc(-c2ccc(C)s2)o1 | 9.2 | -10.4% | -4.2% | -21.4% | 6.1% | 11.7%
SMILES | HCMV antiviral | Vaccinia mCherry | HCV inh | VACV Venus inh | FMDV antiviral | Sm TGR block
Cc1ccc(OCCOC(=O)c2cccc(S(=O)(=O)N3CC(C)OC(C)C3)c2)cc1 (centres undefined) | -8.2 | . | 11.2µM* | . | ? | 0.8%
COc1cc(NC(=O)c2ccc(C)cc2)ccc1NC(=O)c1cc2ccccc2o1 | 9.3 | -4.5% | -8.8% | 0.7% | -9.3% | -8.7%
COc1ccc(-c2cc3nc4n(c(=O)c3s2)CCC4)cc1 | -22.5 | . | -7.2% | . | 0.0% | 1.8%
Cc1ncoc1C(=O)NC1CC(C)(C)Cc2c1cnn2-c1ccccc1 (centres undefined) | -21.0 | -15.0% | -8.3% | -10.6% | 19.2% | -1.5%
COc1ccc2c(c1)c(C(=O)N1CCN(C)CC1)c(C)n2-c1ccccc1 | 26.7 | -23.5% | 8.5% | -17.8% | 5.4% | -1.8%
Cc1ccc(-n2ncc(C(=O)N3CCN(c4ccccn4)CC3)c2C2CCN(C(=O)OC(C)(C)C)CC2)cc1 | 0.0 | i | . | -6.9% | 1.6% | 4.7%
C/C(=N\NC(=O)c1ccccc1C)c1cccnc1 | -34.2 | . | 8.4% | . | 35.6% | 0.0%
O=C(O)c1cccc(NC(=O)c2ccccc2NC(=O)c2ccccc2F)c1 | 33.4 | -15.4% | 0.891µM* | -17.8% | -26.0% | -12.8%
O=C1CN(C(=O)COC(=O)CNC(=O)c2ccc(Br)o2)c2ccccc2N1 | 25.2 | -5.1% | 17.7% | -15.7% | -5.4% | -10.7%
CC(C)C[C@H](N)c1nnc(S(=O)(=O)Cc2ccc(F)cc2)o1 | . | . | 8.0% | -10.3% | 22.4µM* | 1µM*
CCN(CC)S(=O)(=O)c1ccc2oc(Nc3ccc4c(c3)OCCO4)nc2c1 | 38.0 | -13.0% | 10µM* | -24.0% | -2.7% | -7.3%
Cc1ccc(C(=O)CCNc2ccccc2)o1 | 26.5 | -1.2% | -16.8% | -16.3% | 42.8% | 25.1µM*
Fc1cccc(-c2ncc(-c3ccccc3)o2)c1 | 13.1 | i | 0.4% | -3.0% | 63.8% | .
CCOc1ccc(CCNC(=O)COC(=O)c2c(C)nn(-c3ccccc3)c2C)cc1OCC | -98.6* | -5.1% | ? | -8.6% | 5.9% | 5.0%
Cc1ccc(NC(=S)N(CCCN2CCOCC2)Cc2ccccn2)cc1Cl | -38.8 | -14.9% | -4.0% | -14.5% | -9.6% | -9.4%
CCOc1ccc(N2C(=O)CC(N3CCN(C(=O)CN4CCCC4)CC3)C2=O)cc1 (centres undefined) | -9.1 | -13.1% | 13.0% | -10.0% | . | 35.5µM*
O=C(NC(C(=O)N/N=C/c1ccncc1)c1n[nH]c(=O)c2ccccc12)c1ccccc1 (centres undefined) | -20.1 | 2.2% | 13.0% | -11.8% | 4.4% | -4.5%
COc1ccc(C(C(=O)NCC2CCCO2)N(C(=O)CNC(=O)c2cccs2)c2ccccc2)cc1OC (centres undefined) | -31.2 | -2.7% | -2.5% | 5.7% | -1.8% | .
O=C(COC(=O)/C=C/c1ccc(Br)o1)Nc1ccc2[nH]c(=O)[nH]c2c1 | -11.9 | . | 6.3%[8.37 µM] | . | . | ?
Cc1c(CCOC(=O)CC23CC4CC(CC(C4)C2)C3)sc[n+]1CC(=O)c1ccccc1 | 48.0 | . | 11.2µM* | . | ? | 0.0%
Cc1ccc(Nc2nc(N/N=C/c3c[nH]c4ccccc34)nc(N3CCOCC3)n2)cc1 | 2.8 | ? | ? | ? | ? | -1.7%
